# Test results as given in PubChem BioAssay AID1159580 (chemical genetic matrix, 2015).
# The campaign covered roughly 5,500 compounds. About 2,000 (36%) were called active. Inconclusive results (about 18%) are left out. Some of the results follow. Unmarked numbers belong to inactive results. Rule as the data show it: active = normalized growth mostly below about 0.91 (no sharp cut-off); inconclusive = no clear call, values can overlap the other calls; inactive = mostly above about 0.92.
# Assay: chemical genetic growth profiling, strain panel (AID 1159580);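 also: tested at 20 µM; growth read once vehicle control cultures reached saturation at 30 °C; 1 = growth at the plate median or of vehicle wells; lower values mean less growth of the strain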
# Conditions: growth OD
# [1] = S. cerevisiae deletion strains, locus YBR021W, strain FUR4, active compounds read low
# [2] = S. cerevisiae deletion strains, locus YBR229C, strain ROT2, active compounds read low
# [3] = S. cerevisiae deletion strains, locus YCL029C, strain bik1, active compounds read low
# [4] = S. cerevisiae deletion strains, locus YDL035C, strain GPR1, active compounds read low
# [5] = S. cerevisiae deletion strains, locus YDL074C, strain BRE1, active compounds read low
# [6] = S. cerevisiae deletion strains, locus YDL101C, strain DUN1, active compounds read low
# [7] = S. cerevisiae deletion strains, locus YDL134C, strain PPH21, active compounds read low
# [8] = S. cerevisiae deletion strains, locus YDL185W, strain tfp1, active compounds read low
# [9] = S. cerevisiae deletion strains, locus YDL192W, strain arf1, active compounds read low
# [10] = S. cerevisiae deletion strains, locus YDR101C, strain arx1, active compounds read low
# [11] = S. cerevisiae deletion strains, locus YDR162C, strain NBP2, active compounds read low
# [12] = S. cerevisiae deletion strains, locus YDR318W, strain mcm21, active compounds read low
# [13] = S. cerevisiae deletion strains, locus YDR388W, active compounds read low
# [14] = S. cerevisiae deletion strains, locus YDR502C, strain sam2, active compounds read low
# [15] = S. cerevisiae deletion strains, locus YEL061C, strain CIN8, active compounds read low
# [16] = S. cerevisiae deletion strains, locus YER110C, active compounds read low
# [17] = S. cerevisiae deletion strains, locus YER155C, strain BEM2, active compounds read low
# [18] = S. cerevisiae deletion strains, locus YER167W, strain BCK2, active compounds read low
# [19] = S. cerevisiae deletion strains, locus YGL078C, strain dbp3, active compounds read low
# [20] = S. cerevisiae deletion strains, locus YGL086W, strain mad1, active compounds read low
# [21] = S. cerevisiae deletion strains, locus YGL248W, strain PDE1, active compounds read low
# [22] = S. cerevisiae deletion strains, locus YGR135W, strain pre9, active compounds read low
# [23] = S. cerevisiae deletion strains, locus YGR229C, strain SMI1, active compounds read low
# [24] = S. cerevisiae deletion strains, locus YGR252W, strain gcn5, active compounds read low
# [25] = S. cerevisiae deletion strains, locus YHR030C, strain SLT2, active compounds read low
# [26] = S. cerevisiae deletion strains, locus YHR079C, strain IRE1 (second series), active compounds read low
# [27] = S. cerevisiae deletion strains, locus YHR094C, strain hxt1, active compounds read low
# [28] = S. cerevisiae deletion strains, locus YHR129C, strain ARP1, active compounds read low
# [29] = S. cerevisiae deletion strains, locus YHR200W, strain rpn10, active compounds read low
# [30] = S. cerevisiae deletion strains, locus YIL066C, strain RNR3, active compounds read low
# [31] = S. cerevisiae deletion strains, locus YIL073C, strain SPO22, active compounds read low
# [32] = S. cerevisiae deletion strains, locus YIL125W, strain kgd1, active compounds read low
# [33] = S. cerevisiae deletion strains, locus YIR030C, strain dcg1, active compounds read low
# [34] = S. cerevisiae deletion strains, locus YJL095W, strain BCK1, active compounds read low
# [35] = S. cerevisiae deletion strains, locus YJL134W, strain LCB3, active compounds read low
# [36] = S. cerevisiae deletion strains, locus YJL168C, strain set2, active compounds read low
# [37] = S. cerevisiae deletion strains, locus YJL187C, strain SWE1 (second series), active compounds read low
# [38] = S. cerevisiae deletion strains, locus YKL009W, strain mrt4, active compounds read low
# [39] = S. cerevisiae deletion strains, locus YKL068W, active compounds read low
# [40] = S. cerevisiae deletion strains, locus YKL085W, strain MDH1 (second series), active compounds read low
# [41] = S. cerevisiae deletion strains, locus YKL085W, strain MDH1, active compounds read low
# [42] = S. cerevisiae deletion strains, locus YKR001C, strain vps1, active compounds read low
# [43] = S. cerevisiae deletion strains, locus YLR039C, strain RIC1, active compounds read low
# [44] = S. cerevisiae deletion strains, locus YLR058C, strain SHM2, active compounds read low
# [45] = S. cerevisiae deletion strains, locus YLR102C, strain apc9, active compounds read low
# [46] = S. cerevisiae deletion strains, locus YLR268W, strain sec22, active compounds read low
# [47] = S. cerevisiae deletion strains, locus YLR371W, strain rom2, active compounds read low
# [48] = S. cerevisiae deletion strains, locus YLR418C, strain cdc73, active compounds read low
# [49] = S. cerevisiae deletion strains, locus YML016C, strain PPZ1, active compounds read low
# [50] = S. cerevisiae deletion strains, locus YML032C, strain rad52, active compounds read low
# [51] = S. cerevisiae deletion strains, locus YML124C, strain tub3, active compounds read low
# [52] = S. cerevisiae deletion strains, locus YMR078C, strain ctf18, active compounds read low
# [53] = S. cerevisiae deletion strains, locus YMR223W, strain ubp8, active compounds read low
# [54] = S. cerevisiae deletion strains, locus YMR307W, strain GAS1, active compounds read low
# [55] = S. cerevisiae deletion strains, locus YNL067W, strain RPL9B, active compounds read low
# [56] = S. cerevisiae deletion strains, locus YNL233W, strain BNI4, active compounds read low
# [57] = S. cerevisiae deletion strains, locus YNL250W, strain rad50, active compounds read low
# [58] = S. cerevisiae deletion strains, locus YNL271C, strain bni1, active compounds read low
# [59] = S. cerevisiae deletion strains, locus YNL298W, strain CLA4, active compounds read low
# [60] = S. cerevisiae deletion strains, locus YNL307C, strain MCK1, active compounds read low
# [61] = S. cerevisiae deletion strains, locus YNR052C, strain pop2, active compounds read low
# [62] = S. cerevisiae deletion strains, locus YOL012C, strain htz1
# [63] = S. cerevisiae deletion strains, locus YOL147C, strain pex11, active compounds read low
# [64] = S. cerevisiae deletion strains, locus YOR061W, strain CKA2, active compounds read low
# [65] = S. cerevisiae deletion strains, locus YOR069W, strain VPS5, active compounds read low
# [66] = S. cerevisiae deletion strains, locus YOR136W, strain idh2, active compounds read low
# [67] = S. cerevisiae deletion strains, locus YOR144C, strain elg1, active compounds read low
# [68] = S. cerevisiae deletion strains, locus YOR184W, strain ser1, active compounds read low
# [69] = S. cerevisiae deletion strains, locus YOR316C, strain cot1, active compounds read low
# [70] = S. cerevisiae deletion strains, locus YPL241C, strain CIN2, active compounds read low
# [71] = S. cerevisiae deletion strains, locus YPR119W, strain clb2, active compounds read low
# [72] = S. cerevisiae deletion strains, locus YPR141C, strain kar3, active compounds read low
# [73] = S. cerevisiae deletion strains, locus YPR163C, strain tif3, active compounds read low
# [74] = S. cerevisiae deletion strains, locus YPR167C, strain met16, active compounds read low
# [75] = S. cerevisiae deletion strains, strain wtn01, active compounds read low
structure (smiles),measurement,setting,value
C=C1C([C@]2(C)C(CC(=O)OC)[C@@](C)(COC(C)=O)OC(=O)C[C@@H]2OC(C)=O)[C@@H](OC=O)[C@H](OC(=O)C(O)C(C)CC)[C@@]2(C)[C@H](c3ccoc3)CC(=O)C12O (some centres undefined),normalized growth,[1],0.996
same,normalized growth,[2],1
same,normalized growth,[3],1.02
same,normalized growth,[4],1.01
same,normalized growth,[5],1.02
same,normalized growth,[6],1.02
same,normalized growth,[7],1.01
same,normalized growth,[8],1.01
same,normalized growth,[9],1.01
same,normalized growth,[10],1
same,normalized growth,[11],1.02
same,normalized growth,[12],1.01
same,normalized growth,[13],0.998
same,normalized growth,[14],1.01
same,normalized growth,[15],1
same,normalized growth,[16],1.01
same,normalized growth,[17],1.01
same,normalized growth,[18],1
same,normalized growth,[19],1.02
same,normalized growth,[20],1
same,normalized growth,[21],1.01
same,normalized growth,[22],1.04
same,normalized growth,[23],1.06
same,normalized growth,[24],1.03
same,normalized growth,[25],1.01
same,normalized growth,[26],1.02
same,normalized growth,[27],1.01
same,normalized growth,[28],1.01
same,normalized growth,[29],0.995
same,normalized growth,[30],1.01
same,normalized growth,[31],1.09
same,normalized growth,[32],1
same,normalized growth,[33],1.01
same,normalized growth,[34],1.04
same,normalized growth,[35],1.01
same,normalized growth,[36],1.01
same,normalized growth,[37],1.02
same,normalized growth,[38],0.994
same,normalized growth,[39],1.01
same,normalized growth,[40],0.999
same,normalized growth,[41],0.999
same,normalized growth,[42],1.02
same,normalized growth,[43],1.09
same,normalized growth,[44],1.01
same,normalized growth,[45],1.01
same,normalized growth,[46],1
same,normalized growth,"S. cerevisiae deletion strains, locus YLR342W, strain FKS1 (second series), active compounds read low",1.01
same,normalized growth,[47],1.01
same,normalized growth,[48],1.03
same,normalized growth,[49],1
same,normalized growth,[50],0.991
same,normalized growth,[51],1.01
same,normalized growth,[52],1.02
same,normalized growth,[53],1.01
same,normalized growth,[54],1.1
same,normalized growth,[55],1.02
same,normalized growth,"S. cerevisiae deletion strains, locus YNL153C, strain GIM3, active compounds read low",1.01
same,normalized growth,[56],1.03
same,normalized growth,[57],1.01
same,normalized growth,[58],1.01
same,normalized growth,[59],1.03
same,normalized growth,[60],1.01
same,normalized growth,"S. cerevisiae deletion strains, locus YNL322C, strain KRE1, active compounds read low",1.01
same,normalized growth,[61],1.01
same,normalized growth,"S. cerevisiae deletion strains, locus YOL006C, strain TOP1, active compounds read low",1.04
same,normalized growth,[62],0.797
same,normalized growth,[63],1.01
same,normalized growth,[64],1
same,normalized growth,[65],1.01
same,normalized growth,[66],1
same,normalized growth,[67],1
same,normalized growth,[68],1.01
same,normalized growth,[69],1.01
same,normalized growth,[70],1.01
same,normalized growth,[71],1.01
same,normalized growth,[72],1.02
same,normalized growth,[73],1.01
same,normalized growth,[74],1.01
same,normalized growth,[75],0.997
C=C1C([C@]2(C)C(CC(=O)OC)[C@@](C)(COC(C)=O)OC(=O)C[C@@H]2OC(C)=O)[C@@H](OC=O)[C@H](OC(=O)C(OC(C)=O)C(C)CC)[C@@]2(C)[C@H](c3ccoc3)CC(=O)C12O (some centres undefined),normalized growth,"S. cerevisiae deletion strains, locus YAL013W, strain DEP1, active compounds read low",1.03
same,normalized growth,[1],1.03
same,normalized growth,[2],1.01
same,normalized growth,[3],1.03
same,normalized growth,[4],1.01
same,normalized growth,[5],1.04
same,normalized growth,[6],1.03
same,normalized growth,[7],1.03
same,normalized growth,[8],1.03
same,normalized growth,[9],1.03
same,normalized growth,[10],1.01
same,normalized growth,"S. cerevisiae deletion strains, locus YDR150W, strain NUM1, active compounds read low",1.03
same,normalized growth,[11],1.02
same,normalized growth,[12],1.03
same,normalized growth,[13],1.03
same,normalized growth,[14],1.04
same,normalized growth,[15],1.02
same,normalized growth,[16],1.03
same,normalized growth,[17],1.02
same,normalized growth,[18],1.01
same,normalized growth,[19],1.04
same,normalized growth,[20],1.04
same,normalized growth,[21],1.02
same,normalized growth,[22],1.03
same,normalized growth,[23],1.08
same,normalized growth,[24],1.03
same,normalized growth,[25],1.02
same,normalized growth,[26],1.03
same,normalized growth,[27],1.04
same,normalized growth,[28],1.02
same,normalized growth,[29],1.03
same,normalized growth,[30],1
same,normalized growth,[31],1.06
same,normalized growth,[32],1.02
same,normalized growth,[33],1.03
same,normalized growth,[34],1.04
same,normalized growth,[35],1.02
same,normalized growth,[36],1.03
same,normalized growth,[37],1.03
same,normalized growth,[38],0.952
same,normalized growth,[39],1.03
same,normalized growth,[40],1.16 [resistant] (active)
same,normalized growth,[41],1.16 [resistant] (active)
same,normalized growth,"S. cerevisiae deletion strains, locus YKL190W, strain CNB1, active compounds read low",1.01
same,normalized growth,[42],1.03
same,normalized growth,[43],1.09
same,normalized growth,[44],1.01
same,normalized growth,[45],1.03
same,normalized growth,[46],1.02
same,normalized growth,"S. cerevisiae deletion strains, locus YLR330W, strain CHS5, active compounds read low",1.02
same,normalized growth,[47],1.03
same,normalized growth,[48],1.07
same,normalized growth,[49],1.01
same,normalized growth,[50],1.03
same,normalized growth,[51],1.03
same,normalized growth,[52],1.03
same,normalized growth,[53],1.03
same,normalized growth,[54],1.04
same,normalized growth,[55],1.03
same,normalized growth,[56],1.03
same,normalized growth,[57],1.01
same,normalized growth,[58],1.03
same,normalized growth,[59],1.02
same,normalized growth,[60],1.02
same,normalized growth,[61],1.04
same,normalized growth,[62],1.2
same,normalized growth,[63],1.03
same,normalized growth,[64],1.02
same,normalized growth,[65],1.02
same,normalized growth,[66],1.03
same,normalized growth,[67],1.04
same,normalized growth,[68],1.02
same,normalized growth,[69],1.03
same,normalized growth,[70],1.02
same,normalized growth,[71],1.02
same,normalized growth,[72],1.02
same,normalized growth,[73],1.04
same,normalized growth,[74],1.03
same,normalized growth,[75],1.01
same,normalized growth,"S. cerevisiae strains, strain wild type, active compounds read low",1.03
